Source: PubChem BioAssay (National Center for Advancing Translational Sciences (NCATS))
HT1080NT lethal = kills 2HG-producing HT-1080-NT fibrosarcoma cells; HT-1080-NT fibrosarcoma viability, CellTiter-Glo ATP luminescence, 48 h; Potency, µM (top dose mostly 46.1 µM), actives largely listed as cytotoxic; 360,000 compounds, 1.6% hits;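 further: NT is the 2HG producing partner of a matched IDH1 knockdown line; nearly all actives have a fitted effect of over 55% in size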
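Toxicity toward the 2HG-producing NT line was scored as %Activity, normalised to DMSO and no-cell wells, from CellTiter-Glo luminescence after 48 hours' treatment.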
KB-3-1 tox = KB-3-1 parental cell cytotoxicity; KB-3-1 viability, CellTiter-Glo ATP luminescence, 72 h; Potency, µM (series often up to 46.1 µM), hits mostly cytotoxic; 400,000 compounds, 1.4% hits; further: nearly all actives have a fitted effect of over 60% in size
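Viability of parental KB-3-1 cells, measured by CellTiter-Glo luminescence, followed a 72 h incubation at 37 °C with pinned compounds in phenol-red-free DMEM containing 10% FBS.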
KB-V1 MDR tox = kills drug-selected multidrug resistant KB-V1 cells; KB-V1 MDR cells viability, CellTiter-Glo, 72 h; Potency, µM (titrated, usually from 46.1 µM), hits mostly cytotoxic; 400,000 compounds, 3.4% hits; further: nearly all actives have a fitted effect of over 60% in size
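Following 72 h at 37 degrees C with compound, KB-V1 cell viability was read by CellTiter-Glo luminescence, medium being phenol-red-free DMEM plus 10% FBS; concentration-response parameters came from normalized, curve-fitted qHTS data.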
HT1080 IDH1KD tx = kills HT-1080 cells with IDH1 knockdown; AID 686971; HT-1080 IDH1 knockdown viability, ATP luminescence, 48 h; Potency, µM (highest dose often 46.1 µM), usual class: cytotoxic; 360,000 compounds, 2% hits
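Viability of IDH1-knockdown HT-1080 fibrosarcoma cells was assessed by CellTiter-Glo after 48 h at 37 °C with titrated compound; concentration-effect curves were classified by fit quality and response size.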
MCF10A rerep = induces DNA re-replication in MCF 10a normal breast cells. 350,000 compounds, 2.9% hits. MCF 10A DNA re-replication, Hoechst nuclear intensity, 48 h. AID 624296. Potency, µM (doses to about 46.1 µM), actives largely listed as activators; further: nearly all actives have a fitted effect of over 50% in size
SW480 rerep = inducers of DNA re-replication in SW480 colon cancer cells; 340,000 compounds, 1.8% hits; Potency, µM (series often up to 46.1 µM), most hits filed as activators; SW480 DNA re-replication, Hoechst DNA content imaging, 48 h; AID 624297; further: nearly all actives have a fitted effect of over 55% in size
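First, 250 cells per well were seeded. Next, compound or vehicle (23 nL) was pinned in, plates sat 48 hr at 37 C. Finally Hoechst was added for 40 min before fluorescence scanning.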
Numbers stand for hits; 0 = inactive; ? = inconclusive; - = not tested or not shown; [ ] = another dose, or the depositor's remark. Most compounds without a hit are left out; they make up all but 7.9% or so of the library. The call rests on the fitted dose curve; in most records, active means well fitted curve in the direction sought with a large enough effect; inconclusive means small, poorly fitted or top-dose-only effect, or another doubt; inactive means no such curve, though single readings can be large; an effect the other way counts as inactive or inconclusive.

SMILES	HT1080NT lethal	KB-3-1 tox	KB-V1 MDR tox	HT1080 IDH1KD tx	MCF10A rerep	SW480 rerep
FC(F)(F)C1=CC(c2ccccc2)=NCCN1	0	0	0	0	0	0
COc1cc(C)c2sc3ccccc3c(=O)c2c1NCCN(C)C	?	0	?	?	-	-
CC(C)(C)c1ccc(CC(=O)N2CCC2(C)C(=O)NCc2cccc3ccccc23)cc1 (stereo not given)	?	0	0	16µM	-	-
CS(=O)(=O)c1ccccc1-c1nnc(NC(=O)c2ccc(S(=O)(=O)N3CCCC3)cc2)o1	0	0	0	0	0	0
O=S(=O)(c1ccccc1)N1CCC(Oc2ccc(-n3cnnn3)cc2)CC1	0	0	?	0	0	0
CCCc1cc2c(=O)c(-c3ccc4c(c3)OCCO4)coc2cc1OS(C)(=O)=O	0	?	10µM	0	?	0
CC(C)Cc1nc(N2CCN(C(=O)c3ccco3)CC2)c(C#N)c2c1CCCC2	?	0	0	?	23.1µM	0
COCCCNC(=S)N1CCN(c2ccc([N+](=O)[O-])cc2)CC1	0	?	16µM	0	0	0
COc1ccc(-n2c(=O)c3c4c(sc3n(CC(=O)Nc3cc(C)[nH]n3)c2=O)CCC4)c(OC)c1	0	0	0	0	0	?
Cc1cccc(N2CCN(C(=O)CCN3C(=S)NC(C)(C)CC3C)CC2)c1C (stereo not given)	0	0	4.11µM	0	0	0
Cc1c(C(=O)Nc2nc3ccccc3[nH]2)cccc1[N+](=O)[O-]	0	0	0	0	0	-
CC[C@]12c3[nH]c4cc(-c5ccco5)ccc4c3CCN1C(=O)[C@@H](CC(=O)NCc1ccc(OC)c(OC)c1)C[C@@H]2C(=O)N1CCN(C(=O)c2ccco2)CC1	0	0	0	0	0	4.11µM
O=C1c2ccccc2C(=O)N1CCc1csc(-c2cccc(F)c2)n1	0	0	16µM	0	?	0
O=C(NN1C(=O)c2ccccc2C1=O)C1CC2CCC1C2 (stereo not given)	0	0	?	0	0	0
NS(=O)(=O)c1ccc(CCNC(=O)CSc2nc3ccccc3c(=O)n2CCC(=O)N2CCCCC2)cc1	0	0	0	0	0.73µM	0
Cc1ccc[n+](CC(=O)Nc2ccc([N+](=O)[O-])cc2)c1	0	0	0	16.4µM	0	?
COc1ccccc1NC(=O)O/N=C(\N)c1ccccc1	0	0	0	?	?	11.6µM
CC(=O)Nc1cc(C(=O)OCC(=O)c2ccc(Cl)cc2Cl)ccc1C	0	0	?	0	0	0
COc1ccc(/C(N)=N/OC(=O)c2ccc(C)c([N+](=O)[O-])c2)cc1	0	0	0	0	?	0
CC(NC(=O)c1ccc(Cl)c(Cl)c1)c1ccc(-c2ccccc2)cc1 (stereo not given)	0	0	0	0	0	0
O=C(c1ccc(F)cc1)N1CCN(c2cc(N3CCCCC3)c(F)cc2[N+](=O)[O-])CC1	0[9.24 µM]	0	9.2µM	?	0	0
Cc1ccnc(N2C(=O)c3ccccc3C2=O)c1	0	0	?	0	0	0
c1ccc(-c2nnc(-c3ccco3)o2)cc1	0	0	0	0	0	0
O=C(O)COc1ccc(C(=O)c2ccccc2)cc1	0	0	0	0	0	0
Cc1cccc(-n2c(C)cc(/C=N/n3cnnc3)c2C)c1	0	?	18µM	0	?	0
Cc1ccccc1NS(=O)(=O)c1cc2c3c(c1)CC(=O)N3CCC2	0	0	0	0	0	0
COc1ccc(C(O)P(=O)(OC(C)C)c2ccc(N(C)C)cc2)c(OC)c1 (stereo not given)	0	0	0	0	0	0
Cc1ccc(S(=O)(=O)N2CCCC2)cc1S(=O)(=O)N1CCCC1	0	0	?	0	0	0
